Assay results as given in PubChem BioAssay (EPA / NIEHS).
Records with an inconclusive call do not appear. Activity calls are given as the source filed them. How the source made its calls, unless noted: active means hit-call score of the fitted dose curve at least 0.9, where 1 is the maximum; inactive means score below 0.9.

Columns and labels:
[1] = read-out: Monocyte Chemoattractant Protein-1 (MCP1), CCL2 (gene 6347); assay: BSK_SAg_MCP1: BioMAP Diversity Plus: SAg Assay for Monocyte Chemoattractant Protein-1 (MCP1) Biomarker Activity (AID 2283090); settings: primary human HUVEC with PBMC; actives raise or lower the signal
Outline: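 Values derive from bidirectional fitting of ELISA-measured MCP1 against DMSO controls. Readings were taken 24 h after dosing human vascular endothelial cells co-cultured with peripheral blood mononuclear cells under superantigen stimulation.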

[2] = read-out: E-selectin (Homo sapiens) (UniProt P16581); assay: BSK_SAg_Eselectin: BioMAP Diversity Plus: SAg Assay for Eselectin Biomarker Activity (AID 2283091); settings: primary human HUVEC with PBMC; actives raise or lower the signal
Outline: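 Primary human endothelial cells and peripheral blood mononuclear cells were co-cultured and exposed to chemical for 24 hours. E-selectin levels were then quantified by ELISA, with bidirectional curve fitting normalised to DMSO controls.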

[3] = BSK_SAg_PBMCCytotoxicity: PBMC Cytotoxicity Assessment in the BioMAP Diversity Plus: SAg Assay (AID 2283093); settings: primary human HUVEC with PBMC;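 further: PBMC viability measured as Alamar Blue reduction fluorescence at 546/580 nm; fitted both ways against DMSO so a hit may be loss or gain of signal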;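 on AC50: PBMC superantigen activated with SEB plus TSST-1 one hour after compound addition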
Outline: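 Alamar Blue reduction (6 h, 546/580 nm) reports PBMC cytotoxicity after 90 h superantigen activation (SEB, TSST-1; 20 ng/mL final each) with 1 h compound pre-treatment. Gain or loss of signal fitted versus DMSO.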

[4] = read-out: Interleukin-8 (IL8), CXCL8 (gene 3576); assay: BSK_SAg_IL8: BioMAP Diversity Plus: SAg Assay for Interleukin-8 (IL8) Biomarker Activity (AID 2283094); settings: primary human HUVEC with PBMC; actives raise or lower the signal
Outline: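 ELISA readout of IL-8 from a superantigen-activated endothelial/PBMC primary human co-culture, taken 24 h post-dosing and fitted in both directions against DMSO; parallel SRB total-protein staining flags overt cytotoxicity.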

[5] = BSK_SAg_SRB: Viability Assessment in the BioMAP Diversity Plus: SAg Assay (AID 2283096); settings: primary human HUVEC with PBMC;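 further: cells read one day after compound addition; hits may be either gain or loss of signal compared with DMSO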
Outline: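 This overt-cytotoxicity endpoint quantifies protein in human endothelial/PBMC co-cultures at 24 h using SRB absorbance (560 nm) after trichloroacetic acid fixation. Values reflect signal change from the DMSO negative control, fitted bidirectionally.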

[6] = BSK_SAg_Proliferation: Cell Proliferation Assessment in the BioMAP Diversity Plus: SAg Assay (AID 2283095); settings: primary human HUVEC with PBMC;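 further: relative cell number as total protein by SRB absorbance in sub-confluent culture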
Outline: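 Relative cell number in the endothelial cell/PBMC co-culture was quantified at 96 h by SRB staining (0.1% SRB, 10% TCA fixation, read at 560 nm). Curves were fitted in both directions relative to DMSO baseline.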

[7] = target: human CYP1A1, CYP1A1 (gene 1543) (UniProt P04798); assay: NVS_ADME_hCYP1A1: NovaScreen (NVS) CYP450-related Enzyme Activity (ADME) Assay for human CYP1A1 (AID 2283100; active means hit-call score of the fitted dose curve at least 0.9, where 1 is the maximum)
Description: NVS_ADME_hCYP1A1 is a biochemical, single-readout assay that uses extracted gene-proteins in a cell-free assay. Measurements were taken 1 hour after chemical dosing in a 96-well plate.NVS_ADME_hCYP1A1 is one of one assay component(s) measured or calculated from the NVS_ADME_hCYP1A1 assay. It is designed to make measurements of enzyme activity, a form of enzyme reporter, as detected with fluorescence intensity signals by Fluorescence technology.Data from the assay component NVS_ADME_hCYP1A1 was analyzed into 1 assay endpoint. This assay endpoint, NVS_ADME_hCYP1A1, was analyzed in the positive analysis fitting direction relative to Acetonitrile as the negative control and baseline of activity. Using a type of enzyme reporter, loss-of-signal activity can be used to understand changes in the enzymatic activity as they relate to the gene CYP1A1. Furthermore, this assay endpoint can be referred to as a primary readout, because this assay has produced multiple assay endpoints where this one serves a enzymatic activity function. To generalize the intended target to other relatable targets, this assay endpoint is annotated to the cyp intended target family, where the subfamily is xenobiotic metabolism. […]

Measured: AC50

Chain of E-selectin (Homo sapiens) (P16581 whole entry, looked up): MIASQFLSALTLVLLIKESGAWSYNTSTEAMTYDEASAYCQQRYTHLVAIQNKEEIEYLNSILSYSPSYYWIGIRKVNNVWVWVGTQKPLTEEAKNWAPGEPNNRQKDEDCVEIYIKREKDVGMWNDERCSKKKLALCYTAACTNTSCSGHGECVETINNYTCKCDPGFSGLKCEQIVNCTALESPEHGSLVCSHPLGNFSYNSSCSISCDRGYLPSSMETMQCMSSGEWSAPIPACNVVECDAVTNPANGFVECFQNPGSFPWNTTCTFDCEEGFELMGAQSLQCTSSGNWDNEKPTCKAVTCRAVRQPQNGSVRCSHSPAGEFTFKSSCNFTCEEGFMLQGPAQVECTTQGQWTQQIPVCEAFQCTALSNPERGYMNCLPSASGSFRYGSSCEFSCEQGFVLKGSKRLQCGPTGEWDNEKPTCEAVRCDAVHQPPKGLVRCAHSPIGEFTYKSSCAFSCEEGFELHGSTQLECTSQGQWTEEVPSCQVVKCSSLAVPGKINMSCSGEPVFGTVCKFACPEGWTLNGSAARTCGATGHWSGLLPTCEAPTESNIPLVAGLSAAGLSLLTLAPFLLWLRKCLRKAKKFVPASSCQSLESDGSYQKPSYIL
Chain of human CYP1A1, CYP1A1 (gene 1543) (P04798 whole entry, looked up): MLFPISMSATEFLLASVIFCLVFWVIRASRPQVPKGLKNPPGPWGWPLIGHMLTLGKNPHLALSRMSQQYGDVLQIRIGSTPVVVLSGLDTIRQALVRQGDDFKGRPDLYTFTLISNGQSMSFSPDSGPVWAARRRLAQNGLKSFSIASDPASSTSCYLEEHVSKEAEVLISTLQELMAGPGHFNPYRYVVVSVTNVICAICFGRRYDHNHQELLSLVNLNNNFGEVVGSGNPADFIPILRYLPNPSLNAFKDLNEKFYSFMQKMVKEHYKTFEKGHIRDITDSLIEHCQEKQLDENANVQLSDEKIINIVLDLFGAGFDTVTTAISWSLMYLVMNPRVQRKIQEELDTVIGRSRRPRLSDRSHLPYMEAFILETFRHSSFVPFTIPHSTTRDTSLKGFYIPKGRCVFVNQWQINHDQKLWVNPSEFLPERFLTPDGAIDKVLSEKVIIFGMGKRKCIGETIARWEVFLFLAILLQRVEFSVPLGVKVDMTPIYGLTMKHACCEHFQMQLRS

CCCc1ccccc1
inactive: [1] | [2] | [3] | [4] | [5]

CC(C)c1nnc2ccc(-c3ocnc3-c3cc(F)ccc3F)cn12
active: [1] 3.97 µM | [2] 10.6 µM | [3] 0.882 µM | [4] 1.27 µM
inactive: [5]

CCCCCCOC(=O)CC(CC(=O)OCCCCCC)(OC(=O)CCC)C(=O)OCCCCCC
inactive: [1] | [2] | [4] | [5]

FC(F)C(F)(F)COCC1CO1 (stereo not drawn)
inactive: [1] | [2] | [4] | [6] | [5]

O=C1CN(N=Cc2ccc([N+](=O)[O-])o2)C(=O)N1
active: [2] 9.33 µM
inactive: [1] | [4] | [5]

CCCCCOC(C)=O
inactive: [1] | [2] | [4] | [5]
active: [6] 15.1 µM

OCCC(F)(F)C(F)(F)C(F)(F)C(F)(F)F
inactive: [1] | [2] | [4] | [5]

OC(CCl)CCl
inactive: [1] | [2] | [4] | [5]

OCc1c[nH]c2ccccc12
active: [4] 0.0481 µM | [6] 31.1 µM
inactive: [1] | [2] | [5]

FC(F)=C(F)C(F)(F)C(F)(F)C(F)(F)C(F)(F)C(F)(F)C(F)(F)F
inactive: [1] | [2] | [3] | [4] | [5]

O=S1(=O)CCCO1
inactive: [1] | [2] | [4] | [6] | [5]

CC1(C)C(=O)N(Cl)C(=O)N1Cl
inactive: [1] | [2] | [3] | [4] | [5]

O=C(O)c1ccc2c(c1)nc(C(=O)NC1CCN(C3CC3)CC1)n2Cc1cc(-c2ccc(Cl)s2)on1
inactive: [1] | [2] | [4] | [6] | [5]

CCCCN1C(=O)[C@@H]([C@H](O)C2CCCCC2)NC(=O)C12CCN(Cc1ccc(Oc3ccc(C(=O)O)cc3)cc1)CC2
inactive: [1] | [2] | [3] | [4] | [5]

O=C(Cl)C(F)(F)C(F)(F)C(F)(F)C(=O)Cl
inactive: [1] | [2] | [4] | [5]

NNC(=O)c1ccncc1
active: [3] 5.14 µM
inactive: [1] | [2] | [4] | [5]

C=CN1CCCC1=O
inactive: [1] | [2] | [4] | [5]

COS(C)(=O)=O
inactive: [1] | [2] | [3] | [4] | [5]

Cn1cc[nH]c1=S
inactive: [1] | [2] | [4] | [5]

OCCOCCOCCO
inactive: [1] | [2] | [3] | [4] | [5]

OCc1ccccc1
inactive: [1] | [2] | [4] | [5]

C=CCc1cc(S(=O)(=O)c2ccc(O)c(CC=C)c2)ccc1O
active: [1] 15.1 µM | [2] 13.8 µM | [4] 11.4 µM | [6] 17.1 µM | [5] 19.2 µM | [7] 2.32 µM

c1ccc2cc3ccccc3cc2c1
inactive: [1] | [2] | [3] | [4] | [5]

CCCCOC(=O)c1ccccc1
inactive: [1] | [2] | [3] | [4] | [5]
